High-throughput results from PubChem.
DAGLB inh – blocks human DAGLB lipase activity. Q8NCG7. HEK293T DAGLB membrane lysate, EnzChek fluorogenic substrate. inhibition, % at 5.17 µM. hit rate 0.059% among 340,000; in the data active = inhibition above about 34%
PAFAH2 FP inh – inhibitors of human PAFAH2; Q99487; recombinant PAFAH2, FP-rhodamine activity probe, fluorescence polarization; inhibition, % at 3.39 µM; hit rate 0.99% among 340,000; AID 492956;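 active = inhibition above the mean over all tested compounds plus 3 SD, cut at about 30% in these data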;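 note: inhibitors block probe labeling of enzyme so polarization drops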
pPAFAH inh – pPAFAH (human) enzyme inhibition | hit rate 1.5% among 330,000 | inhibition, % at 3.39 µM | recombinant pPAFAH, FP-rhodamine probe fluorescence polarization | AID 463082 | Q13093;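 active = inhibition above the mean inhibition across the screen plus 3 SD, cut at about 25% in these data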;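 note: inhibitors block binding of the rhodamine activity-based probe so polarization drops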
Target sequence (Q13093 whole entry, looked up): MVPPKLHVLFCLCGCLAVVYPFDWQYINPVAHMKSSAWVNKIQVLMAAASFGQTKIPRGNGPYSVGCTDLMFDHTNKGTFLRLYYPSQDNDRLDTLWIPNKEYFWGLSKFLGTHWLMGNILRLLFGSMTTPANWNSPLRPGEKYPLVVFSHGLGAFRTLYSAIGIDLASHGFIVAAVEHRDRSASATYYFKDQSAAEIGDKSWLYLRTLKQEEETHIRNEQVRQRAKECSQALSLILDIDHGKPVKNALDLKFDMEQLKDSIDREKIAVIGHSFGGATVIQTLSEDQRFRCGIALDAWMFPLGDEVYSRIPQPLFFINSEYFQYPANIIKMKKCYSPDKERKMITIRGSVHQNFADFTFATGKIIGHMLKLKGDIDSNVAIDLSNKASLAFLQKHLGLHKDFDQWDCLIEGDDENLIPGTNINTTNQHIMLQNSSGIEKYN
PAFAH1B3 FP inh – PAFAH1B3 (human) inhibition; Q15102; recombinant PAFAH1B3, FP-rhodamine probe, fluorescence polarization; inhibition, % at 3.39 µM; hit rate 0.28% among 340,000;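 active = inhibition above the screen-wide average of all tested compounds plus 3 SD, cut at about 25% in these data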
PAFAH1B2 FP inh – blocks human PAF acetylhydrolase 1b catalytic subunit 2; P68402; recombinant PAFAH1B2, FP-rhodamine activity probe, fluorescence polarization; inhibition, % at 3.39 µM; hit rate 1.2% among 340,000;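 active = inhibition above the mean of all tested compounds plus 3 SD, cut at about 24% in these data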
Target sequence (P68402 whole entry, looked up): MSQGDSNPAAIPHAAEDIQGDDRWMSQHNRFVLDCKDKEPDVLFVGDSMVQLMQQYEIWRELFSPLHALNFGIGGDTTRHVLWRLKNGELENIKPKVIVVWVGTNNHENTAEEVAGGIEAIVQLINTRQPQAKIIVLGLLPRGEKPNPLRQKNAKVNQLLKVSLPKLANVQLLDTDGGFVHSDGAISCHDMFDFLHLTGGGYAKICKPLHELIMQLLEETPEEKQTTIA
ATG4B inhibitor – ATG4B (human) cysteine protease inhibition | Q9Y4P1 | hit rate 0.51% among 340,000 | inhibition, % at 8.33 µM | ATG4B cleavage of LC3-PLA2, NBD-HPC fluorescence, 1 h; in the data active = inhibition above about 40%
A number is an active result. Only some compounds are listed: those with a hit (about 3% of all), similar ones and a draw of the others.

What do the screens show for `Cc1ccc(S(=O)(=O)N2CCC(=O)N(C(COC(=O)Nc3ccccc3)Cc3ccccc3)CC2)cc1` (stereo not drawn)?
DAGLB inh: inactive; PAFAH2 FP inh: inactive; pPAFAH inh: inactive; PAFAH1B3 FP inh: inactive; PAFAH1B2 FP inh: 35; ATG4B inhibitor: inactive

Results for O=[N+]([O-])c1cc(Cl)cc(/C=N\Nc2ccccn2)c1O ?
DAGLB inh: inactive; PAFAH2 FP inh: inactive; pPAFAH inh: inactive; PAFAH1B3 FP inh: inactive; PAFAH1B2 FP inh: inactive; ATG4B inhibitor: inactive

How did Cc1ccc(NC(=O)/C(C#N)=C(\N)C(Cl)(Cl)Cl)nc1 do in these assays?
DAGLB inh: inactive; PAFAH2 FP inh: 41; pPAFAH inh: inactive; PAFAH1B3 FP inh: 43; PAFAH1B2 FP inh: 45; ATG4B inhibitor: inactive

Results for NC(=O)Nc1ccc(Oc2c(F)c(F)c(F)c(F)c2F)cc1 ?
DAGLB inh: inactive; PAFAH2 FP inh: inactive; pPAFAH inh: 29; PAFAH1B3 FP inh: inactive; PAFAH1B2 FP inh: inactive; ATG4B inhibitor: inactive

How did Cc1cccc(NS(=O)(=O)c2ccc(C)c(C(=O)NC3CCN(Cc4ccccc4)CC3)c2)c1 do in these assays?
DAGLB inh: inactive; PAFAH2 FP inh: inactive; PAFAH1B3 FP inh: inactive; PAFAH1B2 FP inh: inactive; ATG4B inhibitor: inactive

What do the screens show for `COc1ccc(NC(=O)C[C@H]2C(=O)N(C3CCCCC3)C[C@@H]2c2ccc(OC)cc2)cc1`?
DAGLB inh: inactive

How did CCOC(=O)N1CCc2c(sc(NC(=O)c3ccc(Cl)s3)c2C(N)=O)C1 do in these assays?
pPAFAH inh: 25

How did CC(=O)c1cccc(NC(=O)COC(=O)CCNS(=O)(=O)c2ccccc2)c1 do in these assays?
DAGLB inh: inactive; PAFAH2 FP inh: inactive; pPAFAH inh: 29; PAFAH1B3 FP inh: inactive; PAFAH1B2 FP inh: inactive; ATG4B inhibitor: inactive

What do the screens show for `O=C(Cn1nc(Cc2cccnc2)c2ccccc2c1=O)Nc1cc(F)ccc1F`?
DAGLB inh: inactive; PAFAH2 FP inh: inactive; pPAFAH inh: inactive; PAFAH1B3 FP inh: inactive; PAFAH1B2 FP inh: inactive; ATG4B inhibitor: inactive

Results for O=C(CCc1ccccc1)Nc1nc2nc(-c3ccccc3)cc(=O)n2[nH]1 ?
DAGLB inh: inactive; PAFAH2 FP inh: inactive; pPAFAH inh: inactive; PAFAH1B3 FP inh: inactive; PAFAH1B2 FP inh: 26.7; ATG4B inhibitor: inactive

What do the screens show for `NNC(=O)c1ccc(COc2ccc(Br)cc2)o1`?
DAGLB inh: inactive; PAFAH2 FP inh: inactive; pPAFAH inh: inactive; PAFAH1B3 FP inh: inactive; PAFAH1B2 FP inh: 25; ATG4B inhibitor: inactive

How did COc1ccc([C@@H]2CC=C(C(=O)O)[C@H](c3cccc(Cl)c3)N2S(=O)(=O)c2ccccc2C)cc1 do in these assays?
DAGLB inh: inactive; PAFAH2 FP inh: inactive; pPAFAH inh: inactive; PAFAH1B3 FP inh: inactive; PAFAH1B2 FP inh: 26; ATG4B inhibitor: inactive

Results for CC(C)C(=O)N1N=C(c2ccc(NS(C)(=O)=O)cc2)CC1c1cccs1 (stereo not drawn) ?
DAGLB inh: inactive; PAFAH2 FP inh: inactive; pPAFAH inh: inactive; PAFAH1B3 FP inh: inactive; PAFAH1B2 FP inh: inactive; ATG4B inhibitor: inactive

What do the screens show for `Cc1ccc(CCNC(=O)C2CCN(S(=O)(=O)c3ccc4c(c3)NC(=O)CO4)CC2)cc1`?
DAGLB inh: inactive; PAFAH2 FP inh: inactive; pPAFAH inh: inactive; PAFAH1B3 FP inh: inactive; PAFAH1B2 FP inh: inactive; ATG4B inhibitor: inactive

How did O=C(CC1SC(=O)N(c2ccccc2)C1=O)Nc1cccc2ccccc12 (stereo not drawn) do in these assays?
DAGLB inh: inactive; PAFAH2 FP inh: inactive; pPAFAH inh: 25.3; PAFAH1B3 FP inh: inactive; PAFAH1B2 FP inh: inactive; ATG4B inhibitor: inactive

What do the screens show for `Cc1cc(F)ccc1NC(=O)c1ccc(NS(=O)(=O)c2cc(C(C)(C)C)ccc2C)cc1`?
DAGLB inh: inactive; PAFAH2 FP inh: inactive; pPAFAH inh: 25; PAFAH1B3 FP inh: inactive; PAFAH1B2 FP inh: inactive; ATG4B inhibitor: inactive

How did Oc1c(I)cc(Cl)c2cccnc12 do in these assays?
DAGLB inh: inactive; PAFAH2 FP inh: inactive; pPAFAH inh: 31.0; PAFAH1B3 FP inh: inactive; PAFAH1B2 FP inh: inactive; ATG4B inhibitor: inactive

How did O=C1N/C(=N\S(=O)(=O)Cc2ccccc2)S/C1=C/c1cc([N+](=O)[O-])ccc1O do in these assays?
DAGLB inh: inactive; PAFAH2 FP inh: inactive; pPAFAH inh: 32; PAFAH1B3 FP inh: 39; PAFAH1B2 FP inh: 29; ATG4B inhibitor: inactive

What do the screens show for `O=C(C[n+]1ccccc1)NNc1ccccc1`?
DAGLB inh: inactive; PAFAH2 FP inh: inactive; pPAFAH inh: inactive; PAFAH1B3 FP inh: inactive; PAFAH1B2 FP inh: inactive; ATG4B inhibitor: inactive

Results for Cc1cccc(CS(=O)(=O)Cc2ccc(C(=O)NCc3ccco3)o2)c1 ?
DAGLB inh: inactive; PAFAH2 FP inh: inactive; pPAFAH inh: 25; PAFAH1B3 FP inh: inactive; PAFAH1B2 FP inh: inactive; ATG4B inhibitor: inactive

How did CC(=O)Nc1ccc(N2CCc3c(C)c(C#N)c4nc5ccccc5n4c32)cc1 do in these assays?
pPAFAH inh: inactive

What do the screens show for `CCCc1nnc(SCC(=O)NC2CCCCC2)n1CCOC`?
DAGLB inh: inactive; PAFAH2 FP inh: inactive; pPAFAH inh: inactive; PAFAH1B3 FP inh: inactive; PAFAH1B2 FP inh: inactive; ATG4B inhibitor: inactive

What do the screens show for `COc1ccc(-n2c(C)cc(C(=O)CN3C(=O)NC4(CCCc5sccc54)C3=O)c2C)cc1` (stereo not drawn)?
DAGLB inh: inactive; PAFAH2 FP inh: inactive; pPAFAH inh: 25.0; PAFAH1B3 FP inh: inactive; PAFAH1B2 FP inh: inactive; ATG4B inhibitor: inactive

How did O=C(CCN1C(=O)/C(=C/c2ccccc2)SC1=S)NC1CCS(=O)(=O)C1 (stereo not drawn) do in these assays?
DAGLB inh: inactive; PAFAH2 FP inh: inactive; pPAFAH inh: inactive; PAFAH1B3 FP inh: inactive; PAFAH1B2 FP inh: inactive; ATG4B inhibitor: inactive

How did Cc1ccc2nc(Cl)c(-c3ccccc3)cc2c1 do in these assays?
pPAFAH inh: 31; ATG4B inhibitor: inactive

What do the screens show for `O=C(COc1cc(Cl)ccc1Cl)N1CCNC1=O`?
DAGLB inh: inactive; PAFAH2 FP inh: inactive; PAFAH1B3 FP inh: inactive; PAFAH1B2 FP inh: inactive; ATG4B inhibitor: inactive

How did CC(OC(=O)Cc1c(F)cccc1Cl)C(=O)NCCC1=CCCCC1 (stereo not drawn) do in these assays?
DAGLB inh: inactive; PAFAH2 FP inh: inactive; pPAFAH inh: inactive; PAFAH1B3 FP inh: inactive; PAFAH1B2 FP inh: inactive; ATG4B inhibitor: inactive

How did N#CC1=C(N)N=C(SCc2cccc3ccccc23)C(C(N)=O)C12CCCCC2 (stereo not drawn) do in these assays?
DAGLB inh: inactive; PAFAH2 FP inh: inactive; pPAFAH inh: inactive; PAFAH1B3 FP inh: inactive; PAFAH1B2 FP inh: inactive; ATG4B inhibitor: inactive

Results for O=C(c1ccc(OC2CCN(Cc3ccccc3C(F)(F)F)CC2)cc1)N1CCCCC1 ?
DAGLB inh: inactive; PAFAH2 FP inh: inactive; pPAFAH inh: inactive; PAFAH1B3 FP inh: inactive; PAFAH1B2 FP inh: inactive; ATG4B inhibitor: inactive

Results for COc1cc(OC)c(N(C)S(=O)(=O)c2cccc(C(=O)OCC(=O)NCc3ccco3)c2)cc1Cl ?
DAGLB inh: inactive; PAFAH2 FP inh: 32; pPAFAH inh: 33; PAFAH1B3 FP inh: inactive; PAFAH1B2 FP inh: inactive; ATG4B inhibitor: inactive
